In general, AC50 refers to the concentration at which the activity in the assay is half-maximal.

Where “and” joins values, the source holds several entries; their conditions need not be identical. Equal values may be shown once. Calls of active or inactive are those of the source. Rule for the calls: active = hit-call score of the fitted dose curve at least 0.9, where 1 is the maximum; inactive = score below 0.9.

This passage reports AC50 and outcome results from PubChem BioAssay (EPA / NIEHS).

Read-out in assay [1]: Vascular cell adhesion molecule 1 (VCAM1), VCAM1 (gene 7412)
The assay is described as follows: BSK_4H_VCAM1: BioMAP Diversity Plus: 4H Assay for Vascular cell adhesion molecule 1 (VCAM1) Biomarker Activity (AID 2283033).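 For outcome: cell-surface VCAM-1 protein measured by ELISA.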 The conditions noted are these: primary human endothelial cells (HUVEC); actives raise or lower the signal. In short, it runs like this: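 Primary human umbilical vein endothelial cells were exposed to chemicals for 24 h, after which VCAM-1 was quantified by ELISA. Responses were fitted bidirectionally against DMSO as negative control and activity baseline.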

Read-out in assay [2]: Interferon-gamma inducible Protein 10 (IP10), CXCL10 (gene 3627)
Nature of the assay: BSK_BE3C_IP10: BioMAP Diversity Plus: BE3C Assay for Interferon-gamma inducible Protein 10 (IP10) Biomarker Activity (AID 2283034). The conditions noted are these: primary human bronchial epithelial cells; actives raise or lower the signal. In outline: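 Human primary bronchial epithelial cells were exposed to chemicals for 24 hours, after which IP-10 levels were measured by ELISA. Data were fitted bidirectionally against DMSO, which served as the negative control and activity baseline.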

Read-out in assay [3]: Monokine induced gamma interferon (MIG), CXCL9 (gene 4283)
The assay is described as follows: BSK_BE3C_MIG: BioMAP Diversity Plus: BE3C Assay for Monokine induced gamma interferon (MIG) Biomarker Activity (AID 2283035).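 For outcome: MIG protein measured by ELISA in BE3C cultures after 24 h of dosing.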 The conditions noted are these: primary human bronchial epithelial cells; actives raise or lower the signal. In outline:
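ELISA read-out of MIG in human lung bronchial epithelial primary cultures, 24 h post-dosing. Bidirectional curve fit vs DMSO baseline.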

Read-out in assay [4]: Transforming growth factor beta 1 (TGFb1), TGFB1 (gene 7040)
The assay is described as follows: BSK_BE3C_TGFb1: BioMAP Diversity Plus: BE3C Assay for Transforming growth factor beta 1 (TGFb1) Biomarker Activity (AID 2283036). Particulars: primary human bronchial epithelial cells; actives raise or lower the signal. In outline:
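Human primary bronchial epithelial cells (BE3C system) were dosed with chemical and TGF-b1 levels measured by ELISA at 24 h. Activity was fitted bidirectionally relative to DMSO negative control as baseline.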

Read-out in assay [5]: Plasminogen activator inhibitor-1 (PAI1), SERPINE1 (gene 5054)
The assay is described as follows: BSK_BE3C_PAI1: BioMAP Diversity Plus: BE3C Assay for Plasminogen activator inhibitor-1 (PAI1) Biomarker Activity (AID 2283037). The conditions noted are these: primary human bronchial epithelial cells; actives raise or lower the signal. In outline: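 Human primary bronchial epithelial cells were exposed to chemical for 24 h, then PAI-1 was quantified by ELISA. Activity was fitted bidirectionally relative to the DMSO negative control baseline.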

Read-out in assay [6]: urokinase plasminogen activator (uPA), PLAU (gene 5328)
Nature of the assay: BSK_BE3C_uPA: BioMAP Diversity Plus: BE3C Assay for urokinase plasminogen activator (uPA) Biomarker Activity (AID 2283038).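 For outcome: uPA protein level quantified by ELISA in cell cultures; uPA read one day after compound addition.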 The conditions noted are these: primary human bronchial epithelial cells; actives raise or lower the signal. In outline:
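Bronchial epithelial cells (human, primary); chemical 24 h; uPA by ELISA; bidirectional fit vs DMSO. SRB (0.1%, after 10% TCA fixation, 560 nm) in parallel cultures for cytotoxicity.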

Read-out in assay [7]: Urokinase-type plasminogen activator receptor (uPAR), PLAUR (gene 5329)
Nature of the assay: BSK_BE3C_uPAR: BioMAP Diversity Plus: BE3C Assay for Urokinase-type plasminogen activator receptor (uPAR) Biomarker Activity (AID 2283039).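 For outcome: cells exposed to compound for one day before measurement.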 The conditions noted are these: primary human bronchial epithelial cells; actives raise or lower the signal. In outline:
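Primary human bronchial epithelial cells were dosed with chemical and harvested 24 h later; uPAR was quantified by ELISA. Activity was fitted bidirectionally against DMSO as negative control and baseline.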

Read-out in assay [8]: Interleukin-6 (IL6), IL6 (gene 3569)
The assay is described as follows: BSK_CASM3C_IL6: BioMAP Diversity Plus: CASM3C Assay for Interleukin-6 (IL6) Biomarker Activity for (AID 2283040). The conditions noted are these: primary human coronary artery smooth muscle cells; actives raise or lower the signal.

Read-out in assay [9]: Interleukin-8 (IL8), CXCL8 (gene 3576)
The assay is described as follows: BSK_CASM3C_IL8: BioMAP Diversity Plus: CASM3C Assay for Interleukin-8 (IL8) Biomarker Activity (AID 2283042).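 Note: IL-8 protein level quantified by ELISA.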 The conditions noted are these: primary human coronary artery smooth muscle cells; actives raise or lower the signal.

Read-out in assay [10]: Human Leukocyte Antigen - DR isotype (HLADR), HLA-DRA (gene 3122)
Nature of the assay: BSK_CASM3C_HLADR: BioMAP Diversity Plus: CASM3C Assay for Human Leukocyte Antigen - DR isotype (HLADR) Biomarker Activity (AID 2283043).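 Note: cell-surface HLA-DR protein level quantified by ELISA.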 Particulars: primary human coronary artery smooth muscle cells; actives raise or lower the signal.

Read-out in assay [11]: Macrophage colony-stimulating factor (MCSF), CSF1 (gene 1435)
Nature of the assay: BSK_CASM3C_MCSF: BioMAP Diversity Plus: CASM3C Assay for Macrophage colony-stimulating factor (MCSF) Biomarker Activity (AID 2283044).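 Note: M-CSF protein amount quantified by ELISA after 24 h exposure.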 The conditions noted are these: primary human coronary artery smooth muscle cells; actives raise or lower the signal.

Read-out in assay [12]: Low-density lipoprotein receptor (LDLR), LDLR (gene 3949)
Nature of the assay: BSK_CASM3C_LDLR: BioMAP Diversity Plus: CASM3C Assay for Low-density lipoprotein receptor (LDLR) Biomarker Activity (AID 2283045).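 Note: LDLR protein level on the cell surface quantified by ELISA.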 Particulars: primary human coronary artery smooth muscle cells; actives raise or lower the signal.

Read-out in assay [13]: Monocyte Chemoattractant Protein-1 (MCP1), CCL2 (gene 6347)
The assay is described as follows: BSK_CASM3C_MCP1: BioMAP Diversity Plus: CASM3C Assay for Monocyte Chemoattractant Protein-1 (MCP1) Biomarker Activity (AID 2283046).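 Note: MCP-1 level quantified by ELISA 24 h after dosing.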 The conditions noted are these: primary human coronary artery smooth muscle cells; actives raise or lower the signal.

A short description of assay [14]: BSK_CASM3C_Proliferation: Cell Proliferation Assessment in the BioMAP Diversity Plus: CASM3C Assay (AID 2283047).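 Note: sulforhodamine B total protein stain as relative cell number at 560 nm; sub-confluent cells exposed 48 h before staining; fitted both ways against DMSO so gain or loss of cell number.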 Particulars: primary human coronary artery smooth muscle cells.
Read-out in assay [15]: Monokine induced gamma interferon (MIG), CXCL9 (gene 4283)
The assay is described as follows: BSK_CASM3C_MIG: BioMAP Diversity Plus: CASM3C Assay for Monokine induced gamma interferon (MIG) Biomarker Activity (AID 2283048). The conditions noted are these: primary human coronary artery smooth muscle cells; actives raise or lower the signal.

Read-out in assay [16]: serum amyloid A (SAA), SAA1 (gene 6288)
The assay is described as follows: BSK_CASM3C_SAA: BioMAP Diversity Plus: CASM3C Assay for serum amyloid A (SAA) Biomarker Activity (AID 2283049).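 Note: SAA protein level quantified by ELISA.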 Particulars: primary human coronary artery smooth muscle cells; actives raise or lower the signal.

A short description of assay [17]: BSK_CASM3C_SRB: Viability Assessment in the BioMAP Diversity Plus: CASM3C Assay (AID 2283050).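 Note: total protein by SRB staining as cytotoxicity measure in parallel cultures.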 Particulars: primary human coronary artery smooth muscle cells.
Read-out in assay [18]: Thrombomodulin, THBD (gene 7056)
Nature of the assay: BSK_CASM3C_Thrombomodulin: BioMAP Diversity Plus: CASM3C Assay for Thrombomodulin Biomarker Activity (AID 2283051).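 Note: thrombomodulin protein level measured by ELISA 24 h after dosing.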 Particulars: primary human coronary artery smooth muscle cells; actives raise or lower the signal.

Read-out in assay [19]: Tissue Factor, F3 (gene 2152)
Nature of the assay: BSK_CASM3C_TissueFactor: BioMAP Diversity Plus: CASM3C Assay for Tissue Factor Biomarker Activity (AID 2283052).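 Note: cell surface tissue factor protein level read by ELISA.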 Particulars: primary human coronary artery smooth muscle cells; actives raise or lower the signal.

Read-out in assay [20]: Tissue plasminogen activator (tPA), PLAT (gene 5327)
Nature of the assay: BSK_BE3C_tPA: BioMAP Diversity Plus: BE3C Assay for Tissue plasminogen activator (tPA) Biomarker Activity (AID 2283041).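 For outcome: tPA level quantified by ELISA one day after compound addition.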 Particulars: primary human bronchial epithelial cells; actives raise or lower the signal. In outline:
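Human primary bronchial epithelial cells were dosed with chemical and tPA biomarker levels measured by ELISA 24 hours later. Activity was fitted bidirectionally against DMSO as negative control and baseline.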

Regarding `CC(=O)Nc1ccc(C(=O)CCl)cc1`, the AC50 in [1] is 6.74 µM (active); in [2], 25.6 µM (active); in [3], 33.3 µM (active); in assay [7] it was 31.7 µM (active); in assay [8], 10.6 µM (active); in [9], 12.6 µM (active). For the same compound, the AC50 was 3.78 µM (active) in assay [10]; 8.22 µM (active) in [11]; 11.6 µM (active) in [12]; 8.38 µM (active) in [13]; 5.44 µM (active) in assay [14]; 8.96 µM (active) in [15]. For the same compound, the AC50 in [17] is 12.8 µM (active); in assay [19], 3.97 µM (active). The outcome in assay [4], in assay [5], in assay [6], in assay [16] and in assay [18] was inactive.
As for `COc1ccc(OC)c(N=Nc2c(O)ccc3ccccc23)c1`, the half-maximal activity concentration (AC50) was 20 µM (active) in assay [1]; 6.72 µM (active) in assay [2]; 5.41 µM (active) in assay [7]; 0.0186 µM (active) in assay [11]; 0.119 µM (active) in [12]; 33.6 µM (active) in assay [14]. Further, in assay [17], the concentration at half-maximal activity (AC50) was 20 µM (active). Besides, the result in [3], in assay [4], in [5], in [6], in assay [8] and in assay [20] was inactive. The result in [9], in [10], in assay [13], in assay [15], in assay [16] and in [18] was inactive. The outcome in [19] was inactive.
`CC=Cc1ccc(OCC)c(O)c1`: the result in assay [1], in assay [2], in [3], in [4], in [5] and in assay [6] was inactive. Further, the result in assay [7], in assay [8], in assay [20], in assay [9], in [10] and in assay [11] was inactive. For the same compound, the result in assay [12], in assay [13], in assay [14], in [15], in assay [16] and in [17] was inactive. For the same compound, the result in [18] and in [19] was inactive.
For the compound `CC(=O)C1(C)CC2=C(CCCC2(C)C)CC1C` (configuration not stated), the AC50 is 9.63 µM (active) in assay [1]; 25.6 µM (active) in assay [2]; 34.9 µM (active) in assay [3]; 12.8 µM (active) in assay [4]; 20 µM (active) in assay [5]; 20 µM (active) in [6]. In addition, the AC50 in [7] was 20 µM (active); in assay [8] it was 14 µM (active); in [20], 12.7 µM (active); in [11], 10.3 µM (active); in assay [13], 20 µM (active); in [14], 13.2 µM (active). For the same compound, the concentration at half-maximal activity (AC50) was 27.6 µM (active) in assay [15], 11.9 µM (active) in assay [16], 12.4 µM (active) in [17] and 11.6 µM (active) in assay [19]. For the same compound, the result in assay [9], in assay [12] and in assay [18] was inactive.
For the compound `O=C(Nc1ccc2c(O)c(N=Nc3ccc(N=Nc4ccc(S(=O)(=O)O)cc4)cc3)c(S(=O)(=O)O)cc2c1)c1ccccc1`, the outcome in assay [1], in [2], in assay [3], in assay [5], in [6] and in assay [7] was inactive. The outcome in assay [8], in assay [9], in assay [10], in assay [11], in assay [12] and in [13] was inactive. Besides, the result in [14], in assay [15], in assay [16], in assay [17], in [18] and in assay [19] was inactive. The half-maximal activity concentration (AC50) in assay [20] was 5.36 µM (active) and 5.91 µM (active).
Regarding `O=C1c2ccccc2C(=O)c2c(O)ccc(O)c21`, the outcome in assay [1], in [2], in assay [3], in assay [4], in [5] and in assay [6] was inactive. Further, the result in assay [7], in assay [8], in [20], in [9], in [11] and in assay [12] was inactive. Besides, the result in [13], in [15], in [16], in [17], in assay [18] and in assay [19] was inactive. Also, the concentration at half-maximal activity (AC50) in assay [10] was 4.94 µM (active); in assay [14], 15 µM (active).
